Consider 40 molecules from PubChem BioAssay (NCI).

Where “and” joins values, the source holds several entries; their conditions need not be identical. Identical values can stand only once. About 83,000 compounds went through this panel and 20% of them were active in at least one assay; those are over-represented in the sample as a whole.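 Activity criterion: percent growth below 10, measured after cells in 96-well plates were exposed to a single compound concentration for 48 hours.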 A number with no mark means an inactive call. Calls of active or inactive are those of the source.

In the test the test system is MDA-MB-468 breast. The test is described as follows: NCI-60 one-dose screen, 48 h (100 = growth as untreated, 0 = no growth, -100 = all killed). The following applies: 10 µM unless noted.
As for `COc1cc(C2CC(c3ccc4c(c3)OCO4)=NN2C(C)=O)cc(OC)c1OC` (stereo not given), the growth was -26.8% (active).

Take `O=C1/C(=C\c2cn(C(=O)c3ccc(Cl)cc3)c3ccccc23)c2ccccc2N1C(=O)c1ccc(Cl)cc1`: the growth was 51.7%. The figure for `O=C(O)Cc1ccccn1` is 101%. To `O=c1cc(-c2ccc3c(c2)OCCO3)oc2cc(Cl)ccc12` belongs 66.4%; to `COc1ccc(/C(=N\O)c2cc(OC)c(OC)c(OC)c2)c(OC)c1N`, 29.2%. To `N#C/C(=C\c1ccc(-c2ccc(Cl)cc2)o1)C(=O)Nc1ncc(Cc2ccc(Br)cc2)s1` belongs 25.7%. `Cc1n[nH]c2ccc(Br)cc2c1=O`: the growth is 99.9%. The figure for `COc1ccc(-n2nc(C)c3c(Oc4ccc(NC(=O)Nc5c(Cl)cccc5Cl)cc4)ncnc32)cc1` is 107%; for `Brc1ccc([I+]c2ccc(Br)cc2)cc1` it is 21.6%; for `COc1ccc(C(=O)c2c(N)nc3n2CCCC3)cc1OC` it is 97.7%.

`Cc1cc(C(=O)O)c(C)cc1C(=O)O`: the growth is 96.6%. To `Nc1c(C(=O)Nc2ccccc2)sc2nc3c(cc12)CCC3` belongs 49.7%; to `Cc1cc(C(C)(C)C)cc(C)c1Br`, 113%; to `COc1cc2nc(Cl)nc(Nc3cccc(C4=Nc5c(N)nc(N)nc5NC(c5ccc(Br)cc5)C4)c3)c2cc1OC` (stereo not given), 90.3%. To `C/C(=C\c1ccc2ccccc2c1)[N+](=O)[O-]` belongs -22.8% (active); to `CN1CCN(/C=C2\CC(C(=O)NCc3ccc(Cl)cc3Cl)NC2=O)CC1` (stereo not given), 103%. Turning to `O=c1cc2oc3cc(O)c(O)cc3c(-c3ccccc3O)c-2cc1O`, the growth is 93.9%. To `O=[N+]([O-])c1ccc(N/N=C(/C(=N/Nc2ccc([N+](=O)[O-])cc2)c2ccccc2)c2ccccc2)cc1` belongs 80.6%.

In the case of `N#Cc1ccc(/C=C/c2cn(-c3ccccc3)nc2-c2cccc([N+](=O)[O-])c2)cc1`, the growth was 64.7%. Turning to `COc1cc(-n2nc(C(=O)Nc3ccc(C(=O)O)cc3)nc2-c2ccccc2)cc(OC)c1OC`, the growth is 0.458% (active).

For `O=C1c2cccnc2-c2ncccc21`, the growth is 100% [100 µM]. To `COc1ccc(NC(=O)CSc2nc(C)c(C(C)=O)n2-c2ccc(Cl)cc2)cc1` belongs 98.8%; to `Cc1cc(NCCCCNc2ccnc3cc(Cl)ccc23)nc(Nc2ccc(C(=O)N3CCCC3)cc2)n1`, -26.6% (active). Consider `C=CN(C(=O)N1CCN(c2cc3c(cc2F)c(=O)c(C(=O)O)cn3C2CC2)CC1)c1nc(-c2ccccc2)cs1`, for which the growth is 100%. To `Cc1cccc(/C=C\C(=O)c2ccc(Cl)cc2)c1` belongs 106% and 90.9%; to `COc1ccc(C2=NN(C(=O)c3cc(OC)c(OC)c(OC)c3)C(c3ccc(N(C)C)cc3)C2)cc1` (stereo not given), 22.7%; to `C=C(C)C1CC(O)C2(C)CCCC3C2C1CC(C)C3(C)CC/C(C)=C/C(O)C1CCC(=O)c2c(OC)cc(OC)cc21` (stereo not given), 0.0686% (active).

In the case of `CN(C)CCN1C(=O)c2cccc3c(-c4ccc(-c5nc6c7ccccc7c7ccccc7c6[nH]5)cc4)ccc(c23)C1=O`, the growth is 108%. For `CN(C)CCCCC(C(=O)CBr)(c1ccccc1)c1ccccc1`, the growth was -53.1% (active). To `Cc1ccc(Nc2oc(-c3ccccc3)nc2[P+](c2ccccc2)(c2ccccc2)c2ccccc2)cc1` belongs -77.1% (active); to `CC(C)(C)Nc1nc2c(OCCc3ccccc3)cccn2c1-c1cccc(F)c1`, -30.8% (active).

Take `Cc1ccc(S(=O)(=O)C2=C3C(=C(c4ccccc4)c4ccccc43)CN(S(=O)(=O)c3ccc(C)cc3)C2)cc1`: the growth was 51%. For `COC(=O)C(CCC(=O)CCl)N1C(=O)c2ccccc2C1=O` (stereo not given), the growth was 32.1%. For the molecule `Nc1nc(N)c(N=Nc2c(Br)cc(S(N)(=O)=O)cc2Br)c(N)n1`, the growth is 54%. The figure for `CCOC(=O)c1cc(C(=O)c2cc(OC)cc(OC)c2)n2ncccc12` is 26.3%. The figure for `O=P([O-])(O)OP(=O)([O-])O.[NH-][C@H]1CCCC[C@@H]1[NH-].[OH-].[OH-].[Pt+4]` is 102%; for `C=C(C)[C@@H]1CC[C@]2(C)[C@H](CC[C@@H]3[C@@H]([C@@](C)(O)CCC=C(C)C)CC[C@]32C)[C@@]1(C)CCC(=O)N1CCN(C)CC1` it is -82.2% [100 µM] (active); for `O=c1c2sc3ncccc3c2nnn1-c1ccccc1` it is 104%. For `Cc1ccc(-c2nnc(SCc3ccc(O)c4ncccc34)o2)cc1`, the growth is 14.4%. To `Cc1ccc(C(=O)NC2c3ccccc3Oc3ccccc32)cc1` belongs 41.8%.
